# Shown are actives, neighbours in structure and some others; about 0.43% of the full set was active somewhere.
# RGS12 GoLoco inh = qHTS Assay for Inhibitors of RGS12 GoLoco Motif Activity (Red Fluorophore) | Potency, µM (top dose mostly 61.6 µM), inactives show top-dose activity, negative = inhibition, actives largely listed as inhibitors | 0.44% of 230,000 active | Gai1:RGS12 GoLoco peptide FP, rhodamine, 10 min; active = well fitted inhibition curve with a large enough effect, not every such curve was filed as active; inactive = no such curve, though single readings can be large or run the other way; note: potency is the fitted concentration of half-maximal effect; % is set by controls: 0 for no effect and ±100 for the full control effect; nearly all actives have a fitted effect of over 30% in size
# Tb PFK inh = qHTS Assay to Find Inhibitors of T. brucei phosphofructokinase; ATP-dependent 6-phosphofructokinase (Trypanosoma brucei brucei), O15648; T. brucei PFK, ADP-Glo luminescence; Potency, µM (highest dose often 57.5 µM), for inactives: at the top dose activity, negative = inhibition, usual class: inhibitors; 0.17% of 330,000 active; AID 485367, 2010;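 note: potency is the fitted concentration of half-maximal effect; 0% = uninhibited 1x PFK enzyme wells and -100% = no-enzyme wells; nearly all actives have a fitted effect of over 60% in size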
#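 In TEA buffer at pH 8.0 with 5 mM MgCl2, enzyme (1.25 nM) converted F6P (0.5 mM) and ATP (0.1 mM) for 45 min at room temperature. ADP product was read by luciferase luminescence.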
# Menin-MLL TR inh = qHTS Assay for Inhibitors Targeting the Menin-MLL Interaction in MLL Related Leukemias: Competition With Texas Red Labeled MLL-derived Mutant Peptide. Potency, µM (series often up to 61.6 µM), for inactives: top-dose FP activity change, negative = inhibition, actives largely listed as inhibitors. O00255. 0.23% of 270,000 active. Menin + Texas Red MLL mutant peptide, fluorescence polarization; active = well fitted inhibition curve with a large enough effect in the polarisation, with a control signal flat, not every such curve was filed as active; inconclusive = small, poorly fitted or top-dose-only effect, or effect the other way, or a change in a side signal; inactive = no such curve, though single readings can be large or run the other way; the % refers to the polarisation; note: potency is the fitted concentration of half-maximal effect; % of control where 0% means no effect
# CXXC DNA block = qHTS Fluorescence Polarization Assay for Inhibitors of MLL CXXC domain - DNA interaction. 0.037% of 290,000 active. MLL-CXXC / FITC-HOXA9 DNA fluorescence polarization. Histone-lysine N-methyltransferase 2A (Homo sapiens), Q03164. Potency, µM (highest dose often 115 µM), for the others: at the highest dose activity change, negative = inhibition, most hits filed as inhibitors. AID 2662, 2010; active = well fitted inhibition curve with a large enough effect in the polarisation, with a control signal flat, not every such curve was filed as active; inconclusive = small, poorly fitted or top-dose-only effect, or effect the other way, or a change in a side signal; inactive = no such curve, though single readings can be large or run the other way; the % refers to the polarisation; note: potency is the fitted concentration of half-maximal effect
#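 Purified MLL-CXXC (added from a 7 uM solution) was preincubated 5 min at ambient with pinned compounds in 50 mM Tris-HCl pH 7.5, 50 mM NaCl, 1 mM DTT, 0.05% BSA. Fluorescein-labeled HOX-A9 DNA (50 nM solution) followed, 30 min, then polarization read.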
# Menin-MLL FL inh = qHTS Assay for Inhibitors Targeting the Menin-MLL Interaction in MLL Related Leukemias: Competition With Fluorescein Labeled MLL-derived Peptide. FP activity change, % at 61.4 µM. Fluorescence polarization, fluorescein-MLL peptide displacement from menin. 290,000 tested, under 10 active. AID 1766, 2009; active = well fitted curve in the direction sought with a large enough effect in the polarisation, not every such curve was filed as active; inconclusive = small, poorly fitted or top-dose-only effect, or effect the other way, or a change in a side signal; inactive = no such curve, though single readings can be large or run the other way; the % refers to the polarisation; note: % of control where 0% means no effect
# MLL CXXC FP-Fl = qHTS Fluorescence Polarization (FP) Assay for Inhibitors of MLL CXXC domain - DNA interaction: Fluorescein FP. Potency, µM (highest dose often 345 µM), for the others: top-dose activity change, negative = inhibition, actives largely listed as inhibitors. MLL CXXC-DNA binding, fluorescein FP. 70% of 200 active. shares compounds with CXXC DNA block; note: potency is the fitted concentration of half-maximal effect; nearly all actives have a fitted effect of over 80% in size
# MLL CXXC TxRed = qHTS Fluorescence Polarization (FP) Assay for Inhibitors of MLL CXXC domain - DNA interaction: Texas Red FP; shares compounds with CXXC DNA block; MLL CXXC-DNA binding, Texas Red fluorescence polarization; Potency, µM (doses to about 345 µM), for inactives: at the highest dose activity change, negative = inhibition, actives largely listed as inhibitors; 40% of 200 active; AID 624161, 2012; note: potency is the fitted concentration of half-maximal effect; % is set by controls: 0 for no effect and ±100 for the full control effect; nearly all actives have a fitted effect of over 75% in size
# MLL CXXC HTRF = qHTS Fluorescence Polarization (FP) Assay for Inhibitors of MLL CXXC domain - DNA interaction: HTRF Assay. shares compounds with CXXC DNA block. MLL CXXC-DNA binding, HTRF, biochemical. Potency, µM (top dose mostly 172 µM), without a hit: at the highest dose activity change, negative = inhibition, actives largely listed as inhibitors. 30% of 210 active; note: % is set by controls: 0 for no effect and ±100 for the full control effect; nearly all actives have a fitted effect of over 80% in size
# * = called active by the depositor; ? = inconclusive; · = not tested or not shown; [ ] = dose if it differs, or a comment. Unless noted, calls come from the whole dose curve; as a rule, active = well fitted curve in the direction sought with a large enough effect; inconclusive = small, poorly fitted or top-dose-only effect, or another doubt; inactive = no such curve, though single readings can be large; an effect the other way counts as inactive or inconclusive.
SMILES,RGS12 GoLoco inh,Tb PFK inh,Menin-MLL TR inh,CXXC DNA block,Menin-MLL FL inh,MLL CXXC FP-Fl,MLL CXXC TxRed,MLL CXXC HTRF
O=C(Cc1sc(-c2ccccc2)nc1-c1ccccc1)Nc1ccccc1,10%,0%,·,?,1,·,·,·
Nc1c(S(=O)(=O)O)cc(Nc2ccc(Nc3nc(Cl)nc(Nc4ccc(S(=O)(=O)O)cc4)n3)c(S(=O)(=O)O)c2)c2c1C(=O)c1ccccc1C2=O,4%,·,?,10µM*,3,18µM*,18µM*,6.1µM*
O=P(O)(O)C(Cl)(Cl)P(=O)(O)O,6%,·,-2%,35µM*,-5,?,?,24µM*
CCc1nnc(NC(=O)CSc2nnc(-c3ccc(NS(=O)(=O)c4ccccc4)cc3)o2)s1,10%,8%,6%,?,2,?,9%,-11%
Nc1nc2[nH]cc(CCc3ccc(C(=O)NC(CCC(=O)O)C(=O)O)cc3)c2c(=O)[nH]1 (configuration not stated),·,·,-2%,8%,2,·,·,·
Cc1[nH][nH]c(=O)c1C(c1ccc(-c2ccc(F)cc2)o1)c1c(C)[nH][nH]c1=O,0%,-15%,?,-14%,2,·,·,·
Cc1ccc(N2C(=O)NC(=O)/C(=C\c3cn(CC(=O)O)c4ccccc34)C2=O)cc1,·,9%,57%,?,16,14µM*,71µM*,-60%
O=C(O)CCN1C(=O)/C(=C\c2ccc(-c3nc4ccccc4s3)o2)SC1=S,23%,-18%,28%,?,?,71µM*,50µM*,24µM*
O=C1NC(=S)NC(=O)C12C(c1ccc(F)cc1)NC(=S)NC2c1ccc(F)cc1 (configuration not stated),-1%,-4%,·,?,1,?,31%,-10%
CC(C)Cn1c(SCC(=O)NCc2ccco2)nnc1-c1ccncc1,17%,-4%,5%,?,0,1.6µM*,-5%,0%
CC#CCOCC/C=C1/c2ccccc2C(OC)C1C (configuration not stated),·,·,0%[11.7 µM],·,-4[11.7 µM],·,·,·
CCOC(=O)C1=C(COC(=O)COc2ccc(C(=O)CC)cc2)NC(=O)NC1C (configuration not stated),·,-13%,·,·,·,·,·,·
O=C(O)Cn1cc(/C=C2\C(=O)NC(=O)N(Cc3ccco3)C2=O)c2ccccc21,127%,?,?,?,?,7.1µM*,40%,49µM*
O=C(Nc1cccc(C(=O)Nc2ccc(S(=O)(=O)O)c3cc(S(=O)(=O)O)cc(S(=O)(=O)O)c23)c1)Nc1cccc(C(=O)Nc2ccc(S(=O)(=O)O)c3cc(S(=O)(=O)O)cc(S(=O)(=O)O)c23)c1,58%,·,21%,16µM*,?,28µM*,100µM*,39µM*
CC(C)C[C@H](NC(=O)[C@H](CC(C)C)NC(=O)[C@H](CCC(N)=O)NC(=O)[C@H](CO)NC(=O)[C@@H]1CCCN1C(=O)[C@H](CO)NC(=O)[C@H](CO)NC(=O)[C@@H](NC(=O)[C@H](Cc1cnc[nH]1)NC(=O)[C@H](CCC(=O)O)NC(=O)[C@H](Cc1ccc(O)cc1)NC(=O)[C@H](CCCCN)NC(=O)[C@H](CCC(N)=O)NC(=O)[C@H](Cc1ccc(O)cc1)NC(=O)[C@H](CC(=O)O)NC(=O)[C@@H](NC(=O)[C@@H]1CCCN1C(=O)[C@H](CC(=O)O)NC(=O)[C@H](CC(N)=O)NC(=O)[C@H](CC(=O)O)NC(=O)CNC(=O)[C@H](CC(=O)O)NC(=O)[C@@H]1CCCN1C(=O)[C@H](CCC(N)=O)NC(=O)[C@H](Cc1ccc(O)cc1)NC(=O)[C@H](C)NC(=O)[C@H](Cc1c[nH]c2ccccc12)NC(=O)[C@H](Cc1ccccc1)NC(=O)[C@@H](NC(=O)[C@@H](N)CO)[C@@H](C)O)[C@@H](C)O)[C@@H](C)O)C(=O)N[C@@H](C)C(=O)N1CCC[C@H]1C(=O)NCC(=O)N[C@@H](CC(=O)O)C(=O)N[C@@H](Cc1ccc(O)cc1)C(=O)O,·,·,15%,·,5,·,·,·
CN(C(=O)c1cccc(NC(=O)Cc2ccc([N+](=O)[O-])cc2)c1)C1CC1,·,0%,·,·,·,·,·,·
Cc1cc(-c2ccccc2)c2c3c(cn2n1)c(=O)n(C)c(=O)n3C,10%,0%,-6%,3%,1,·,·,·
Cc1cc(-c2ccccc2)c2c3c(c(-c4ccccc4)n2n1)c(=O)n(C)c(=O)n3C,17%,-1%,4%,50µM*,?,-43%,16%,9%
COc1ccc(OCCOc2cccc(C=C3C(=O)NC(=O)NC3=O)c2)cc1,·,1%,49%,?,-1,45µM*,?,39µM*
O=c1oc2ccccc2c2c1C(O)CO2 (configuration not stated),·,3%,10%,10%,4,·,·,·
NS(=O)(=O)c1ccc(-c2ccc(C=C3C(=O)NC(=O)NC3=O)o2)cc1,·,-20%,43%,-29%,-1,·,·,·
Cc1ccc(Sc2ccc(/C=C3/C(=O)NN(c4ccccc4)C3=O)o2)cc1,6%,3%,·,?,18,8µM*,33%,-1%
CC(=O)N1CC(O)CC1C(=O)O (configuration not stated),·,·,9%,5%,2,·,·,·
CCSc1nnc(NC(=O)c2nc(S(=O)(=O)Cc3ccc(F)cc3)ncc2Cl)s1,·,-6%,·,?,·,22µM*,100µM*,9.7µM*
CC(=O)N/N=C/c1cc(C(C)(C)C)cc(/C=N/NC(C)=O)c1O,14%,-3%,0%,?,?,52%,-10%,45%
SMILES,RGS12 GoLoco inh,Tb PFK inh,Menin-MLL TR inh,CXXC DNA block,Menin-MLL FL inh,MLL CXXC FP-Fl,MLL CXXC TxRed,MLL CXXC HTRF
N#CC1(C#N)C(c2ccccc2)OC23CCCCCC2C1(C#N)C(=N)O3 (configuration not stated),-14%,0%,0%,50µM*,-16,50µM*,?,11%
COc1cc(C=C2C(=O)NC(=O)NC2=O)ccc1O,-1%,13%,24%,?,?,56µM*,159µM*,122µM*
COC(=O)c1ccc2c(c1)SC1=C(CCCC1=O)N2,-44%,?,?,28µM*,?,100µM*,142µM*,171%
CN(C)C1=C(Cl)C(=O)N(c2ccc(Cl)c(Cl)c2)C1=O,4%,-9%,·,?,-19,179µM*,44%,?
O=C(O)CCN1C(=O)/C(=C\c2ccncc2)SC1=S,5%,-7%,28%,35µM*,2,·,·,12%
COc1ccc(NC(=O)CSCc2cc(=O)n3c(C)csc3n2)cc1,·,5%,2%,-18%,-3,·,·,·
O=C1CCC/C1=C/Nc1ccc(Cl)cc1,-5%,1%,7%,-2%,0,·,·,·
O=c1c(Cl)c2oc3ccccc3nc-2c2ccccc12,19%,-2%,?,32µM*,?,113µM*,?,40%
ON=Cc1cccn1-c1ccccc1,4%,0%,3%,3%,-1,·,·,·

# Source: PubChem BioAssay
